Measured values from PubChem BioAssay (NCATS).
Records with an inconclusive call do not appear. Entries that show only a call come without a potency. Activity calls are given as the source filed them. The call rests on the fitted dose curve; in most records, active means well fitted inhibition curve with a large enough effect; inconclusive means small, poorly fitted or top-dose-only effect; inactive means flat fitted curve, though single readings scatter.
Potency means the concentration at half of the fitted maximal effect.

What follows are compounds tested on Zika virus NS2B-NS3 protease (assay: Primary screen GU AMC qHTS for Zika virus inhibitors (AID 1347154; further: nearly all actives have a fitted effect of over 70% in size)). Details: Zika NS2B-NS3 unlinked protease, AMC fluorogenic substrate; series mostly up to 54.1 µM.
How it was run: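 Fluorogenic AMC-substrate cleavage by noncovalent NS2B-NS3 protease complex (25 nM, pH 8.0 Tris buffer with Tween 20) followed for 15 minutes at room temperature (~20% conversion). Percent inhibition from ex340/em450 signal change, fitted by 4-parameter Hill equation.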
In the case of `CC1(C)OC2CC3C4CC(F)C5=CC(=O)C=CC5(C)C4C(O)CC3(C)[C@]2(C(=O)CO)O1` (stereo partly drawn), the Potency is reported as “inactive”. With `CCCCN(CCCC)CC(O)c1cc(Cl)cc2c1-c1ccc(Cl)cc1C2=Cc1ccc(Cl)cc1` (stereo not drawn) the Potency was “inactive”. In the case of `CN1N=C(N)c2cn([C@@H]3O[C@H](COP(=O)(O)O)[C@@H](O)[C@@H]3O)c3ncnc1c23`, the Potency is reported as “inactive”. `CCC[C@H](Nc1nc(-c2ccc(NC(=O)NCC)c(OC)c2)ncc1C)c1cccnc1` was tested, and the Potency was “inactive”. For `CCN(CC)CCCCNc1nc2cc(Cl)c(Cl)cc2nc1-c1ccc(-c2cccs2)s1`, the Potency was “inactive”. With `C[C@H]1[C@H](O)O[C@@H]2O[C@@]3(C)CC[C@@H]4[C@H](C)CC[C@@H]1[C@@]24OO3` the Potency was “inactive”. `CC(C)N(CCCNC(=O)Nc1ccc(C(C)(C)C)cc1)C[C@H]1O[C@@H](n2cc(Br)c3c(N)ncnc32)[C@H](O)[C@H]1O` was tested, and the Potency was “inactive”. For `COc1cc2nc(-c3cc(F)ccc3O)nc(N[C@@H]3CNC[C@@H]3C(C)(C)O)c2cc1OC`, the Potency was “inactive”. In the case of `Cc1ccc(NC(=O)c2ccc(CN3CCN(C)CC3)cc2)cc1Nc1nc(-c2cccnc2)cs1`, the Potency is reported as “inactive”. With `CNC(=O)c1cc(COc2nnc(Nc3ccc(Cl)cc3)c3ccoc23)ccn1` the Potency was “inactive”. `CNC1[C@H](O)C(O[C@@H]2C(O)C(O[C@H]3O[C@H]([C@@H](C)NC)CC[C@H]3N)[C@@H](N)C[C@H]2N)OC[C@]1(C)O` (stereo partly drawn) was tested, and the Potency was “inactive”. In the case of `COc1cc2ncnc(Nc3cc(Br)c(O)c(Br)c3)c2cc1OC`, the Potency is reported as “inactive”. For `CCCCCOC(=O)Nc1nc(=O)n([C@@H]2O[C@H](C)[C@@H](O)C2O)cc1F` (stereo partly drawn), the Potency was “inactive”. For `Cc1cc(CS(=O)(=O)c2ccccc2)cc(OCc2ccc(CN3CCC[C@H]3CO)cc2)c1`, the Potency was “inactive”. In the case of `CN(CC=CC#CC(C)(C)C)Cc1cccc2ccccc12`, the Potency is reported as “inactive”. For `C=C[C@@H]1CN2CCC1C[C@@H]2C(O)c1ccnc2ccc(OC)cc12` (stereo partly drawn), the Potency was “inactive”. With `Cc1ccc(NC(=O)c2cccc(N(C)C)c2)cc1NC(=O)c1ccc(O)cc1` the Potency was “inactive”. With `CCNC(=O)[C@H]1O[C@@H](n2cnc3c(N)nc(NCCc4ccc(CCC(=O)O)cc4)nc32)[C@H](O)[C@H]1O` the Potency was “inactive”. For `O=S(=O)(NCCNCC=Cc1ccc(Br)cc1)c1cccc2cnccc12`, the Potency was “inactive”. For `O=C(c1ccc(C=Cc2n[nH]c3ccccc23)cc1)N1CCNCC1`, the Potency was 7.64 µM (active). For `Nc1nc(Cl)nc2c1ncn2[C@@H]1O[C@H](CO)[C@@H](O)[C@H]1F`, the Potency was “inactive”. With `CO[C@H]1O[C@@H]2O[C@@]3(C)CC[C@@H]4[C@@H](C)CC[C@@H]([C@H]1C)[C@@]24OO3` the Potency was “inactive”. With `NS(=O)(=O)c1ccc(Nc2nc(OCC3CCCCC3)c3[nH]cnc3n2)cc1` the Potency was “inactive”. In the case of `NC(N)=Nc1nc(CSCCC(N)=NS(N)(=O)=O)cs1`, the Potency is reported as “inactive”. For `CNC(=O)[C@H](CC1=CN=C2C=CCC=C12)NC(=O)[C@@H](CC(=O)NO)CC(C)C`, the Potency was “inactive”. In the case of `COc1cc(N2CCN(C)CC2)ccc1Nc1nc(N)c(C(=O)c2c(Cl)cccc2Cl)s1`, the Potency is reported as “inactive”. With `C[C@]12CCC3=C4CCC(=O)C=C4CC[C@@H]3[C@H]1CC[C@@]2(O)CC#N` the Potency was “inactive”. For `Cc1ccc(C(=O)N(CCCN)[C@@H](c2nc3cc(Cl)ccc3c(=O)n2Cc2ccccc2)C(C)C)cc1`, the Potency was “inactive”. In the case of `COc1ccc(C=CC(=O)Nc2ccccc2C(=O)O)cc1OC`, the Potency is reported as “inactive”. In the case of `C[C@@H]1[C@H](C)CC[C@]2(C(=O)O)CC[C@]3(C)C(=CC[C@@H]4[C@@]5(C)CC[C@H](O)C(C)(C)[C@H]5CC[C@]43C)[C@@H]12`, the Potency is reported as “inactive”. With `O=C(Nc1ncc(SCCN2CCCC2)s1)[C@]1(c2ccc(S(=O)(=O)C3CC3)cc2)C[C@@H]1C1CCCCC1` the Potency was “inactive”. In the case of `O=C1C(CCC(O)c2ccc(F)cc2)C(c2ccc(O)cc2)N1c1ccc(F)cc1` (stereo not drawn), the Potency is reported as “inactive”. With `CC(C)C[C@H](NC(=O)c1cc2ccccc2s1)C(=O)N1CCN(C(=O)[C@H](CO)NS(=O)(=O)c2ccc(Cl)cc2Cl)CC1` the Potency was “inactive”. With `CN(C)c1ccccc1CN1CCCN(Cc2ccccc2N(C)C)C1c1ccncc1` the Potency was “inactive”. In the case of `Cc1nc(NC(=O)N2CCC[C@@H]2C(N)=O)sc1-c1csc(C(C)(C)C)n1`, the Potency is reported as “inactive”. For `FC(F)(F)c1ccc(C=Cc2nc(COc3ccc(CCCCn4ccnn4)cc3)co2)cc1`, the Potency was “inactive”. With `O=C(Nc1cccc(Cl)c1)Nc1ncc(CCNc2ncnc3ccsc23)s1` the Potency was “inactive”. With `C=CC[N+]1([C@H]2C[C@H]3[C@@H]4CC[C@H]5C[C@H](O)[C@@H](N6CCOCC6)C[C@]5(C)[C@@H]4CC[C@]3(C)[C@H]2OC(C)=O)CCCC1` the Potency was “inactive”.
